Reference: PubChem BioAssay (EPA / NIEHS)
Values joined by “and” are separate entries in the source; they are usually repeats but may differ in a detail not shown here. Identical values can stand only once. Results filed as inconclusive are left out. Active and inactive are the calls of the source. Rule for the calls: active = hit-call score of the fitted dose curve at least 0.9, where 1 is the maximum; inconclusive = response in the unintended direction; inactive = score below 0.9.

Experiments:
[1] = biological target: human Adenosine A2a Receptor (AdoRA2a), ADORA2A (gene 135) (UniProt P29274); assay: NVS_GPCR_hAdoRA2a: NovaScreen (NVS) G Protein-Coupled Receptor Assay for human Adenosine A2a Receptor (AdoRA2a) (AID 2283256)
human Adenosine A2a Receptor (AdoRA2a), ADORA2A (gene 135), sequence (P29274 whole entry, looked up): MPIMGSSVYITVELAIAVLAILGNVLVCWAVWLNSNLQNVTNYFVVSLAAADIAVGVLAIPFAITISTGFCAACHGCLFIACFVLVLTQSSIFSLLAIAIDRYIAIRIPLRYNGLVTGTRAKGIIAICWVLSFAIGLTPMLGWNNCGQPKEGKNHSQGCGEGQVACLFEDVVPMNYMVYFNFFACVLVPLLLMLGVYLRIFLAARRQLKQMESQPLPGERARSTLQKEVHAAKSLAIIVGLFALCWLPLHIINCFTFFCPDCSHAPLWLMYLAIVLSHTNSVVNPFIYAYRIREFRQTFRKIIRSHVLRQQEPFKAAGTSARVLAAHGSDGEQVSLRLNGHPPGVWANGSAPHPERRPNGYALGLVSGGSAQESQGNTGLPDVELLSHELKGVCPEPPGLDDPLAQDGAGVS
Procedure, shortened: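 Radioligand displacement on HEK293-derived membrane protein, cell-free; filter-based scintillation counting 1.5 hours after dosing, loss of signal vs DMSO. Single-point duplicate screen at 25 uM, actives retested in concentration series.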

[2] = biological target: D(1A) dopamine receptor (Homo sapiens) (UniProt P21728); assay: NVS_GPCR_hDRD1: NovaScreen (NVS) G Protein-Coupled Receptor Assay for human Dopamine Receptor D1 (DRD1) (AID 2283269)
D(1A) dopamine receptor (Homo sapiens), sequence (P21728 whole entry, looked up): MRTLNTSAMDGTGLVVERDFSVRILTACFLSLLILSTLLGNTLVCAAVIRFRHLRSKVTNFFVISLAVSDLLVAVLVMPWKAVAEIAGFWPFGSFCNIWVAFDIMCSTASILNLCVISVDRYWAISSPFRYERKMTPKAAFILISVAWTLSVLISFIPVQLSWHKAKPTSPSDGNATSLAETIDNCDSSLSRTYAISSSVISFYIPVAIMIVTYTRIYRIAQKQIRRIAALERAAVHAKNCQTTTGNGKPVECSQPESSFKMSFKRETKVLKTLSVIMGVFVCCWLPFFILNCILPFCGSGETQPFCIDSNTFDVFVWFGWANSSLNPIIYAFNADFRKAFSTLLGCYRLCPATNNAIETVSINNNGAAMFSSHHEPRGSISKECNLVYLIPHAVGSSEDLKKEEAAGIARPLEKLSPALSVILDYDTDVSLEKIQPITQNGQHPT
Procedure, shortened: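 Radioligand displacement binding on membranes/protein extracted from HEK293 expressing human D1, cell-free; read 1 h after dosing by filter-based scintillation counting. Primary screen in duplicate at 25 uM, actives followed up in concentration series; signal loss versus DMSO baseline.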

[3] = biological target: human Serotonin, 5-Hydroxytryptamine Receptor 7 (5HT7), HTR7 (gene 3363) (UniProt P34969); assay: NVS_GPCR_h5HT7: NovaScreen (NVS) G Protein-Coupled Receptor Assay for human Serotonin, 5-Hydroxytryptamine Receptor 7 (5HT7) (AID 2283255);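 note: hits reduce specific radioligand binding relative to DMSO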
human Serotonin, 5-Hydroxytryptamine Receptor 7 (5HT7), HTR7 (gene 3363), sequence (P34969 whole entry, looked up): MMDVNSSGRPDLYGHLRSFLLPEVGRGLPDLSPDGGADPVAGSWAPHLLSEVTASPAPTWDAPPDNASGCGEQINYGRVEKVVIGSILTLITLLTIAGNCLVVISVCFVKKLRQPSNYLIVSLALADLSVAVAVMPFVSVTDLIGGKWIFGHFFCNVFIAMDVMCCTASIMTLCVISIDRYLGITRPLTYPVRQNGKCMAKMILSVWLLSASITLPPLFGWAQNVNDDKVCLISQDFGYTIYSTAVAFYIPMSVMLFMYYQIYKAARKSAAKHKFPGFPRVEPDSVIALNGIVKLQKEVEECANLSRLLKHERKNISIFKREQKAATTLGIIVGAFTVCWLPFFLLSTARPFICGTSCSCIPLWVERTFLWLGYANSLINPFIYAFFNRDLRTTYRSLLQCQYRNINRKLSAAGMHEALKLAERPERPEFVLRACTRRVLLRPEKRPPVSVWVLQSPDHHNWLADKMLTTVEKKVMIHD
Procedure, shortened: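 Radioligand displacement on membranes from CHO cells expressing human 5HT7, 1 h incubation, filter-based scintillation counting. Primary screen used a single 25 uM concentration in duplicate; actives were followed up in concentration series.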

[4] = biological target: human Dopamine Receptor D4.4 (DRD4.4), DRD4 (gene 1815) (UniProt P21917); assay: NVS_GPCR_hDRD4.4: NovaScreen (NVS) G Protein-Coupled Receptor Assay for human Dopamine Receptor D4.4 (DRD4.4) (AID 2283264)
human Dopamine Receptor D4.4 (DRD4.4), DRD4 (gene 1815), sequence (P21917 whole entry, looked up): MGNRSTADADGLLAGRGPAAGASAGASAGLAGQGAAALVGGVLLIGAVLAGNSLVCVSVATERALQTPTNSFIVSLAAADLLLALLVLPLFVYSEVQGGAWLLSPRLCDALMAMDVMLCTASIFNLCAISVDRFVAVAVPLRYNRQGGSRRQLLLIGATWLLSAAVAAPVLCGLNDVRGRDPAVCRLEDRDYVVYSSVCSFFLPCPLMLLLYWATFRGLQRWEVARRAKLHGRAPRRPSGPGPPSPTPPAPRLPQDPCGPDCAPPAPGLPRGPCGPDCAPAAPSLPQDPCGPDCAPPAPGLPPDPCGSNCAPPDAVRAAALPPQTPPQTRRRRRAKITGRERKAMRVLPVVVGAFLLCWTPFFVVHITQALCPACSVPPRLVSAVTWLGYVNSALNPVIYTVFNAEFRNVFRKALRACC
Procedure, shortened: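 Radioligand displacement on human DRD4.4 from CHO-derived membranes, 1 hour incubation, bound counts read by filtration and scintillation. Primary screen in duplicate at 25 uM; actives followed up in concentration series.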

[5] = biological target: human Dopamine Receptor D2 (DRD2), DRD2 (gene 1813) (UniProt P14416); assay: NVS_GPCR_hDRD2s: NovaScreen (NVS) G Protein-Coupled Receptor Assay for human Dopamine Receptor D2 (DRD2) (AID 2283266)
human Dopamine Receptor D2 (DRD2), DRD2 (gene 1813), sequence (P14416 whole entry, looked up): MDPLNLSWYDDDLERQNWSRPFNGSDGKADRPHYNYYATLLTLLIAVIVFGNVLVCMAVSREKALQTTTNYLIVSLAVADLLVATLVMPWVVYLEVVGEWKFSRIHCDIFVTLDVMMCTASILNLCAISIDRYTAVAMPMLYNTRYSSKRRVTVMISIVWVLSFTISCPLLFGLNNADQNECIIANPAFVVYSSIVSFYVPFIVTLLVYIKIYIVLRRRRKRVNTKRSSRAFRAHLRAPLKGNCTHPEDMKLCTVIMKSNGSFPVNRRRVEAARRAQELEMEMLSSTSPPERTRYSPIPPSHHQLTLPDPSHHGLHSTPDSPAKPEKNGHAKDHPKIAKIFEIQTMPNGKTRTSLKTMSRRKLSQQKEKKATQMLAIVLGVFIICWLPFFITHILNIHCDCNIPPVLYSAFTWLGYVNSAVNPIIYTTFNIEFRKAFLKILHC
Procedure, shortened: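 Radioligand displacement used human DRD2 membranes extracted from CHO cells and was read by filter-based scintillation counting after 1.5 hours. Primary screening was in duplicate at 25 uM. Loss of signal versus DMSO was fitted, with concentration series in follow-up.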

[6] = biological target: human Adrenergic, Beta 3 Receptor (Adrb3), ADRB3 (gene 155) (UniProt P13945); assay: NVS_GPCR_hAdrb3: NovaScreen (NVS) G Protein-Coupled Receptor Assay for human Adrenergic, Beta 3 Receptor (Adrb3) (AID 2283262)
human Adrenergic, Beta 3 Receptor (Adrb3), ADRB3 (gene 155), sequence (P13945 whole entry, looked up): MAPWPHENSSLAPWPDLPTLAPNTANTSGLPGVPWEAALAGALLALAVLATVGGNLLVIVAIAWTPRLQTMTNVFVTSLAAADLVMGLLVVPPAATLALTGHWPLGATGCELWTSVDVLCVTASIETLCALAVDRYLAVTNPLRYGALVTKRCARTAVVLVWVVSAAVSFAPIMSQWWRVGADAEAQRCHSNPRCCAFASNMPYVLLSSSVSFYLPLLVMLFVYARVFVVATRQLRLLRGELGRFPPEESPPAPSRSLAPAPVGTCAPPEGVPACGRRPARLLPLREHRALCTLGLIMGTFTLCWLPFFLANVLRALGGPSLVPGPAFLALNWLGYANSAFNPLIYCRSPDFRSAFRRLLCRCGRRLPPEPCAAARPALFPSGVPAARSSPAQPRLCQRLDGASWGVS
Procedure, shortened: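 Membranes from SK-N-MC cells pretreated with isoproterenol and 8-bromo-cAMP were used in a radioligand competitive displacement binding assay. Binding was read by filter-based scintillation counting 1 hour after dosing. Primary screening was in duplicate at 25 uM, with concentration series in follow-up.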

[7] = biological target: guinea pig Opioid, Kappa 1 Receptor (OpiateK), OPRK1 (gene 100135587) (UniProt P41144); assay: NVS_GPCR_gOpiateK: NovaScreen (NVS) G Protein-Coupled Receptor Assay for guinea pig Opioid, Kappa 1 Receptor (OpiateK) (AID 2283252);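 note: radioligand displacement from kappa opioid receptor in guinea pig cerebellar membranes; active means reduced radioligand binding relative to DMSO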
guinea pig Opioid, Kappa 1 Receptor (OpiateK), OPRK1 (gene 100135587), sequence (P41144 whole entry, looked up): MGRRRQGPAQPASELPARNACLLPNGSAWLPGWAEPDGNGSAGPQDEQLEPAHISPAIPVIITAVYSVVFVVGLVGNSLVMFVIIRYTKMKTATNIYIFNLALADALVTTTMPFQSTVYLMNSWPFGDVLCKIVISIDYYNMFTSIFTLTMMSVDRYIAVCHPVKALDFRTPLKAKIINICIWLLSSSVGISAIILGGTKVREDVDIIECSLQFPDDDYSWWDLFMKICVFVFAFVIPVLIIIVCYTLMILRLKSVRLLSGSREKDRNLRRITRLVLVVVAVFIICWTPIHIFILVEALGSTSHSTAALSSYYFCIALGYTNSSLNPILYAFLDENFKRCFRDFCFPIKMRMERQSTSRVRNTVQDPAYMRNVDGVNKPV
Procedure, shortened: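 Guinea pig cerebellar membranes were incubated with a radioligand for 2 h after compound addition; bound radioactivity was read by filter-based scintillation counting. Loss of specific binding relative to DMSO baseline defined activity; primary screen at 25 uM in duplicate.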

[8] = biological target: human Serotonin, 5-Hydroxytryptamine Receptor 2A (5HT2A), HTR2A (gene 3356) (UniProt P28223); assay: NVS_GPCR_h5HT2A: NovaScreen (NVS) G Protein-Coupled Receptor Assay for human Serotonin, 5-Hydroxytryptamine Receptor 2A (5HT2A) (AID 2283249)
Procedure, shortened: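 Human cortex membranes, cell-free radioligand binding; filter-based scintillation read 1.5 h after dosing. Duplicate screen at 25 uM first; displacement of specific binding (loss of signal) versus DMSO.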

[9] = test system: guinea pig Muscarinic, Peripheral (Mperiperal) Receptor, Non-selective Binding, gene 100379235; assay: NVS_GPCR_gMPeripheral_NonSelective: NovaScreen (NVS) G Protein-Coupled Receptor Assay for guinea pig Muscarinic, Peripheral (Mperiperal) Receptor, Non-selective Binding (AID 2283250)
Procedure, shortened: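 Guinea pig bladder membranes, radioligand binding read 1 h after dosing by filter scintillation counting; loss of signal vs DMSO. Primary duplicate screen at 25 uM, then concentration-response up to 50 uM.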

[10] = biological target: human Serotonin, 5-Hydroxytryptamine Receptor 5A (5HT5A), HTR5A (gene 3361) (UniProt P47898); assay: NVS_GPCR_h5HT5A: NovaScreen (NVS) G Protein-Coupled Receptor Assay for human Serotonin, 5-Hydroxytryptamine Receptor 5A (5HT5A) (AID 2283251)
human Serotonin, 5-Hydroxytryptamine Receptor 5A (5HT5A), HTR5A (gene 3361), sequence (P47898 whole entry, looked up): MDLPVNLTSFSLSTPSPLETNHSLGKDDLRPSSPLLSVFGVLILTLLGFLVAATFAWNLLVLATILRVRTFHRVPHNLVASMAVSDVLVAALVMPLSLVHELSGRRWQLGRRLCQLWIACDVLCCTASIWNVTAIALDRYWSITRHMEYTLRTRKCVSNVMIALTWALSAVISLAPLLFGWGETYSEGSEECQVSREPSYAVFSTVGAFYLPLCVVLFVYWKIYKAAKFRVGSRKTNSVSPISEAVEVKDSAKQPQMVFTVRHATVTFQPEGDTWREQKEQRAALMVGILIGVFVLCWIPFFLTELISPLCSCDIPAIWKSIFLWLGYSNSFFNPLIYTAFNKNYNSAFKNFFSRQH
Procedure, shortened: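 Cell-free radioligand displacement binding on HEK293-derived membrane protein, 1 h incubation, filter-based scintillation counting. Primary screen in duplicate at 25 uM, actives followed in concentration series; loss of signal fitted versus DMSO.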

[11] = biological target: human Adrenergic, Alpha 2A Receptor (Adra2A), ADRA2A (gene 150) (UniProt P08913); assay: NVS_GPCR_hAdra2A: NovaScreen (NVS) G Protein-Coupled Receptor Assay for human Adrenergic, Alpha 2A Receptor (Adra2A) (AID 2283257)
Procedure, shortened: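 Radioligand filter-binding was run on HT29-derived membranes, cell-free, read by scintillation counting 1 h after dosing. Primary screening was in duplicate at 25 uM, with concentration series in follow-up. Loss of signal versus DMSO indicates displacement.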

[12] = biological target: human Adrenergic, Alpha 2c Receptor (Adra2C), ADRA2C (gene 152) (UniProt P18825); assay: NVS_GPCR_hAdra2C: NovaScreen (NVS) G Protein-Coupled Receptor Assay for human Adrenergic, Alpha 2c Receptor (Adra2C) (AID 2283259)
human Adrenergic, Alpha 2c Receptor (Adra2C), ADRA2C (gene 152), sequence (P18825 whole entry, looked up): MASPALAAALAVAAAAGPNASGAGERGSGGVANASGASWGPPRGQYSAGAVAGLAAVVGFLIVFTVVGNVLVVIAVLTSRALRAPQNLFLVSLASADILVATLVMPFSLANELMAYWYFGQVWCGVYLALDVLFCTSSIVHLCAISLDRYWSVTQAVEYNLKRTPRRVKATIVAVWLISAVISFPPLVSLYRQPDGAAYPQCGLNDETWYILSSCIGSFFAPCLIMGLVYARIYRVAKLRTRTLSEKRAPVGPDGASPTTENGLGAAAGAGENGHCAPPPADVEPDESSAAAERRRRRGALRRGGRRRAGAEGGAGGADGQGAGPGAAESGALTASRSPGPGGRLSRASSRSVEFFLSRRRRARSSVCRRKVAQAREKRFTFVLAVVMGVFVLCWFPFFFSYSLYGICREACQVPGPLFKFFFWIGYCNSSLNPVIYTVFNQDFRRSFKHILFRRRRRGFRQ
Procedure, shortened: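 Radioligand binding on Sf9-expressed receptor membranes, 1 h after chemical dosing, filter-based scintillation read-out. Loss of binding fitted positively versus DMSO; primary duplicate screen at 25 uM, actives retested in concentration series.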

[13] = biological target: Beta-2 adrenergic receptor (Homo sapiens) (UniProt P07550); assay: NVS_GPCR_hAdrb2: NovaScreen (NVS) G Protein-Coupled Receptor Assay for human Adrenergic, Beta 2 Receptor (Adrb2) (AID 2283261)
Procedure, shortened: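 Filter-based radioligand binding using receptor prepared from CHO cells, 1 h incubation, scintillation counting. Primary screen in duplicate at 25 uM, actives retested in concentration series; loss of binding relative to DMSO.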

[14] = biological target: human Histamine 1 Receptor (H1), HRH1 (gene 3269) (UniProt P35367); assay: NVS_GPCR_hH1: NovaScreen (NVS) G Protein-Coupled Receptor Assay for human Histamine 1 Receptor (H1) (AID 2283268)
Procedure, shortened: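 Cell-free radioligand displacement at human H1 receptor, 1 h, filter scintillation counting; primary screen 25 uM in duplicate, hits in concentration series; loss of binding fitted vs DMSO.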

[15] = biological target: human Adrenergic, Beta 1 Receptor (Adrb1), ADRB1 (gene 153) (UniProt P08588); assay: NVS_GPCR_hAdrb1: NovaScreen (NVS) G Protein-Coupled Receptor Assay for human Adrenergic, Beta 1 Receptor (Adrb1) (AID 2283258)
Procedure, shortened: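 Cell-free radioligand displacement on receptor from human neuroepithelioma cells; 2 h after dosing, filter-based scintillation counting. Primary screen in duplicate at 25 uM, actives retested in concentration series; loss of signal vs DMSO baseline.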

[16] = biological target: human Adenosine A1 Receptor (AdoRA1), ADORA1 (gene 134) (UniProt P30542); assay: NVS_GPCR_hAdoRA1: NovaScreen (NVS) G Protein-Coupled Receptor Assay for human Adenosine A1 Receptor (AdoRA1) (AID 2283254)
human Adenosine A1 Receptor (AdoRA1), ADORA1 (gene 134), sequence (P30542 whole entry, looked up): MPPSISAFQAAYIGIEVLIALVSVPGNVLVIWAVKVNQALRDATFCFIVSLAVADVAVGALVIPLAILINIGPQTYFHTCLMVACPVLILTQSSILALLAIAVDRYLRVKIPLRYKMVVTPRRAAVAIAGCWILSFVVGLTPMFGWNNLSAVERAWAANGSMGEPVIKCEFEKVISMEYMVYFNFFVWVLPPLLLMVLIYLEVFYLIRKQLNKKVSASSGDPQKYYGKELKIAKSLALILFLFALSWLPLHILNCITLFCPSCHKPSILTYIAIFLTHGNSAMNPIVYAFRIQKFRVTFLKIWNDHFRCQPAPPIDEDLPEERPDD
Procedure, shortened: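 Radioligand binding was run on human cortical membranes, cell-free, with filter-based scintillation counting 1 h after dosing. The primary screen was duplicate at 25 uM, followed by concentration series. Signal loss versus DMSO was fitted positive-direction.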

[17] = biological target: human Serotonin, 5-Hydroxytryptamine Receptor 6 (5HT6), HTR6 (gene 3362) (UniProt P50406); assay: NVS_GPCR_h5HT6: NovaScreen (NVS) G Protein-Coupled Receptor Assay for human Serotonin, 5-Hydroxytryptamine Receptor 6 (5HT6) (AID 2283253)
human Serotonin, 5-Hydroxytryptamine Receptor 6 (5HT6), HTR6 (gene 3362), sequence (P50406 whole entry, looked up): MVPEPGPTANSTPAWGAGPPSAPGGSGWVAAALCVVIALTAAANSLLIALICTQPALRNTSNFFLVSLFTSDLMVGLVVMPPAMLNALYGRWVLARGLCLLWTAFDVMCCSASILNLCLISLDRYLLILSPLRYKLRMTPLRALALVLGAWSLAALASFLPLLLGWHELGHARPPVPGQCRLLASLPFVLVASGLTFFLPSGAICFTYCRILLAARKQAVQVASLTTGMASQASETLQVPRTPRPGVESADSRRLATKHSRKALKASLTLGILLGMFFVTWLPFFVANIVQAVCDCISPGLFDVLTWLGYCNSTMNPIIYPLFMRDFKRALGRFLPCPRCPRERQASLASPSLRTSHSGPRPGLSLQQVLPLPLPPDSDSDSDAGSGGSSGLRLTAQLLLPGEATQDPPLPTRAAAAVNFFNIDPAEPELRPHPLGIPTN
Procedure, shortened: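 Radioligand binding to 5HT6 in HEK293-derived membranes, cell-free, 1 h after dosing; bound ligand measured by filter-based scintillation counting. Primary screen in duplicate at 25 uM; actives retested in concentration series.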

[18] = biological target: Type-1 angiotensin II receptor (Homo sapiens) (UniProt P30556); assay: NVS_GPCR_hAT1: NovaScreen (NVS) G Protein-Coupled Receptor Assay for human Angiotensin II receptor type 1 (AT1) (AID 2283263)
Type-1 angiotensin II receptor (Homo sapiens), sequence (P30556 whole entry, looked up): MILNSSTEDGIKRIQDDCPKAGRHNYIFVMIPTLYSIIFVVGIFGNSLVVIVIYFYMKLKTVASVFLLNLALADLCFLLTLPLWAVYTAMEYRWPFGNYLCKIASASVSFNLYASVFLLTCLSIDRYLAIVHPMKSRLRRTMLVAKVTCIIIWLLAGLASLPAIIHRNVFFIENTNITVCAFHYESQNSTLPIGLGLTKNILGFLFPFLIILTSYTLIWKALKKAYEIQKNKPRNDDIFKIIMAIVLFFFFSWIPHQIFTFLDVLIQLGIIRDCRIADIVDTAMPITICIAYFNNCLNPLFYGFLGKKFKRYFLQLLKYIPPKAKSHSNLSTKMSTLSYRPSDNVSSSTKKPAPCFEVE
Procedure, shortened: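 Membranes from KAN-TS cells; radioligand competitive displacement, 3 h, filtration and scintillation counting. Single-point duplicate screen at 25 uM, then concentration-response up to 50 uM for hits; loss of signal fitted versus DMSO.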

[19] = biological target: human Endothelin Receptor Type A (ETA), EDNRA (gene 1909) (UniProt P25101); assay: NVS_GPCR_hETA: NovaScreen (NVS) G Protein-Coupled Receptor Assay for human Endothelin Receptor Type A (ETA) (AID 2283265)
Procedure, shortened: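 Cell-free radioligand displacement using SH-SY5Y-derived protein, 3 h incubation, filter-based scintillation counting. Primary screen in duplicate at 25 uM; actives then run in concentration-response up to 50 uM; loss of binding fitted versus DMSO.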

[20] = biological target: human Endothelin Receptor Type B (ETB), EDNRB (gene 1910) (UniProt P24530); assay: NVS_GPCR_hETB: NovaScreen (NVS) G Protein-Coupled Receptor Assay for human Endothelin Receptor Type B (ETB) (AID 2283267)
Procedure, shortened: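 Human astrocytoma cell membranes; radioligand competitive binding read by filter scintillation counting 4 hours after dosing. Single-concentration duplicate screen at 25 uM, then singleton concentration-response up to 50 uM; loss of signal versus DMSO.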

Measured: AC50

Oc1c(I)cc(I)cc1I
inactive: [1] | [2]

O=C(c1ccccc1)C(Cl)Cl
inactive: [2]

Nc1cccc2ccccc12
active: [2] 37.8 µM

COc1cc(-c2ccc(N)c(OC)c2)ccc1N
inactive: [3]
active: [4] 16.7 µM | [5] 5.28 µM and 9.98 µM

CN(C)N=O
inactive: [6]

Clc1ccc(C2(Cn3cncn3)CC(Br)CO2)c(Cl)c1 (stereo not given)
active: [7] 11.8 µM

CCN1CCC2(CC1)COc1cc3c(cc12)N(C(=O)c1ccc(-c2ccc(-c4nnc(C)o4)cc2C)cc1)CC3
active: [8] 10.2 µM | [9] 1.79 µM | [10] 23.4 µM | [3] 23.4 µM | [11] 13.9 µM | [12] 14.3 µM | [13] 23.4 µM | [14] 32.2 µM | [2] 5.49 µM
inactive: [6] | [4]

O=C1C2(Cl)C3(Cl)C4(Cl)C(Cl)(Cl)C5(Cl)C3(Cl)C1(Cl)C5(Cl)C24Cl (stereo not given)
active: [3] 1.04 µM | [1] 0.11 µM | [15] 978 nM
inactive: [10] | [2]

CCNc1nc(NC(C)(C)C)nc(SC)n1
active: [16] 17.8 µM | [1] 17.4 µM

Cn1sc(Cl)cc1=O
inactive: [7] | [17]

COP(=S)(OC)Oc1ccc(Sc2ccc(OP(=S)(OC)OC)cc2)cc1
active: [1] 17.1 µM

C=C(C)C(=O)[O][Sn]([CH2]CCC)([CH2]CCC)[CH2]CCC
active: [8] 36.2 µM | [9] 14 µM | [10] 2.16 µM | [7] 16.9 µM | [17] 4.82 µM | [16] 25 µM | [3] 0.499 µM | [1] 6.84 µM | [11] 4.06 µM | [15] 925 nM | [12] 0.281 µM | [13] 4.57 µM | [6] 25 µM | [18] 2.23 µM | [4] 1.75 µM | [19] 697 nM | [5] 363 nM | [20] 14.8 µM | [14] 1.96 µM | [2] 0.326 µM
